Records with an inconclusive call do not appear. Active and inactive are the calls of the source. Calls follow the shape of the dose curve; as a rule, active = well fitted curve in the direction sought with a large enough effect; inconclusive = small, poorly fitted or top-dose-only effect, or another doubt; inactive = no such curve, though single readings can be large; an effect the other way counts as inactive or inconclusive.
Assays:
[1] = test system: Zika virus NS2B-NS3 protease (linked construct); assay: Primary screen NINDS Rhodamine qHTS for Zika virus inhibitors (AID 1347160); also: nearly all actives have a fitted effect of over 55% in size; also: potency is read from the fitted curve at half-maximal effect; as to activity change, negative = inhibition: % is scaled to controls: 0 for no effect and ±100 for the full control effect
Procedure, shortened: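 Aprotinin served as in-plate control. Conditions: 25 nM linked NS2B-NS3, pH 8.0 Tris buffer, titrated compounds, 15 min preincubation and 15 min reaction with 1.5 microM Rhod110 substrate at room temperature.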

[2] = OV-KATE Cancer Cell Toxicity qHTS against the NCATS CANVASS Library (AID 1347345); also: potency is read from the fitted curve at half-maximal effect; as to activity change, negative = cytotoxicity: % is scaled to controls: 0 for no effect and ±100 for the full control effect
Procedure, shortened: (§1)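 Quantitative HTS format: an 11-concentration series was applied to 1000 cells/well following a 4-hour attachment. Cultures ran 72 hours before ATP luminescence detection by CellTiter-Glo.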

[3] = HPAF-II Cancer Cell Toxicity qHTS against the NCATS CANVASS Library (AID 1347346); also: nearly all actives have a fitted effect of over 55% in size; also: potency is read from the fitted curve at half-maximal effect; as to activity change, negative = cytotoxicity: series mostly up to about 38 µM; % is scaled to controls: 0 for no effect and ±100 for the full control effect
Procedure, shortened: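 Cytotoxicity read-out was CellTiter-Glo luminescence after 72 h at 37 degrees C exposure of HPAF-II cells (1000/well) to compounds in an 11-point titration.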

[4] = UWB1.289 Cancer Cell Toxicity qHTS against the NCATS CANVASS Library (AID 1347347); also: nearly all actives have a fitted effect of over 60% in size; also: potency is read from the fitted curve at half-maximal effect
Procedure, shortened: as §1

[5] = OV-SAHO Cancer Cell Toxicity qHTS against the NCATS CANVASS Library (AID 1347348); also: nearly all actives have a fitted effect of over 55% in size; also: potency is read from the fitted curve at half-maximal effect
Procedure, shortened: as §1

[6] = U-118MG Cancer Cell Toxicity qHTS against the NCATS CANVASS Library (AID 1347351); also: potency is read from the fitted curve at half-maximal effect
Procedure, shortened: as §1

[7] = COV-362 Cancer Cell Toxicity qHTS against the NCATS CANVASS Library (AID 1347352); also: potency is read from the fitted curve at half-maximal effect
Procedure, shortened: (§2)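 Toxicity was measured as CellTiter-Glo luminescence after 72 h exposure to an 11-point compound series. Compound was added to 1000 cells/well 4 h after seeding.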

[8] = A2780 Cisplatin Sensitive Ovarian Cancer Cell Toxicity qHTS against the NCATS CANVASS Library (AID 1347353); also: nearly all actives have a fitted effect of over 60% in size; also: potency is read from the fitted curve at half-maximal effect
Procedure, shortened: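 Cisplatin-sensitive A2780 ovarian cells (750/well) received compound in 11 concentrations, and were incubated 72 h at 37 °C. ATP content was measured by ATPLite luminescence; bortezomib served as control.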

[9] = UWB1.289-WTBRCA1 Cancer Cell Toxicity qHTS against the NCATS CANVASS Library (AID 1347354); also: potency is read from the fitted curve at half-maximal effect
Procedure, shortened: as §2

[10] = HPAF-II 24hr Apoptosis Induction qHTS against the NCATS CANVASS Library (AID 1347356); also: 0% is about no effect
Procedure, shortened: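 Caspase-Glo 3/7 luminescence, read after 15 min room-temperature development, measures apoptosis in HPAF-II cells treated 24 h at 37 degrees C with an 11-point concentration series; 500 cells/well; doxorubicin control.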

[11] = HEK293 24hr Apoptosis Induction qHTS against the NCATS CANVASS Library (AID 1347359); also: 0% is about no effect
Procedure, shortened: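 HEK293 cells, 500 per well, exposed to an 11-point compound series for 24 hours at 37 degrees C. Caspase 3/7 activity read by Caspase-Glo luminescence (DEVD substrate) after 15 min at room temperature.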

[12] = HEK293 12hr Apoptosis Induction qHTS against the NCATS CANVASS Library (AID 1347361); also: 0% is about no effect
Procedure, shortened: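 Cells are seeded, dosed with an 11-point compound series and incubated 12 hours. Caspase-3/7 activity is detected by luminescent DEVD-substrate reagent after 15 minutes at room temperature.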

[13] = test system: NAD(P)H diaphorase (Clostridium kluyveri); assay: Diaphorse counterscreen qHTS: Assay Interference Panel against the NCATS CANVASS Library (AID 1347362); also: 0% is about no effect
Procedure, shortened: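 Clostridium kluyveri diaphorase in PBS + 0.01% Tween-20 preincubated 15 min with compounds. Resazurin and NADH then added for 5 min at room temperature in the dark; resorufin fluorescence read (ex 525, em 598).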

[14] = qHTS for ATAD5 Agonist screened against the NCATS CANVASS Library (AID 1347367);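 also: luciferase reporter driven by ATAD5 which rises upon DNA damage; 0% is about no effect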
Procedure, shortened: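 HEK293T-ATAD5 luc reporter; 2000 cells/well; 5hr settle; cpd 11-pt qHTS; 16hr 37C 5% CO2 dark; viability by CellTiter-Fluor (AFC fluorescence); then luciferase luminescence, 30min RT.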

[15] = MCF7 Cancer Cell Toxicity qHTS against the NCATS CANVASS Library (AID 1347369); also: potency is read from the fitted curve at half-maximal effect
Procedure, shortened: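 Cells seeded at 500/well, then compound pinned. Plates incubated 72 hr at 37C, 5% CO2. CellTiterGlo added; luminescence read.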

[16] = J3T Cancer Cell Toxicity qHTS against the NCATS CANVASS Library (AID 1347371)
Procedure, shortened: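 Cytotoxicity read as CellTiterGlo ATP luminescence after 72 h incubation (37C, 5% CO2) of J3T canine glioma cells (500/well) with an 11-point compound series.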

[17] = qHTS for Hypoxia signaling pathway (HIF-1) agonists against the NCATS CANVASS Library (AID 1347375); also: potency is read from the fitted curve at half-maximal effect; as to activation: 0% is about no effect
Procedure, shortened: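 Beta-lactamase reporter under HRE control in ME-180 cells; compounds (11-point qHTS series) added after 5 hrs plating, then 17 hrs at 37C. FRET substrate read after 2 hr; same-well CellTiter-Glo luminescence gave viability and normalization.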

[18] = qHTS for Inflammasome Signaling Inhibitors: IL-1-beta AlphaLISA screen against the NCATS CANVASS Library (AID 1347379);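 also: human THP-1 cells primed with LPS then triggered with ATP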;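 as to activity change, negative = inhibition: secreted IL-1B measured as AlphaLISA emission at 615 nm; % is scaled to controls: 0 for no effect and ±100 for the full control effect; lower signal means less IL-1B release which is the wanted effect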
Procedure, shortened: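 Secreted IL-1B from human THP-1 cells quantified by AlphaLISA 16 hr after compound addition (final up to 57.5 uM). A 1 hr compound pretreatment preceded inflammasome activation with 250 ng/mL LPS plus 1.25 mM ATP (final).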

[19] = Vero-766 cells viability qHTS against the NCATS CANVASS Library: Counterscreen for Zika virus inhibition assay (AID 1347394); also: nearly all actives have a fitted effect of over 60% in size; also: potency is read from the fitted curve at half-maximal effect
Procedure, shortened: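 Vero 766, no virus; 1000 cells/well; o/n attach; cpd 11-pt; 72 h, 37C, 5% CO2; CTG luminescence; cell-free media wells = 100% inhibition.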

[20] = qHTS for inhibitors of Wild type Zika virus screened against the NCATS CANVASS Library (AID 1347396);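 also: ATP luminescence of surviving cells so rescue from viral cell killing; series mostly up to about 46 µM; % is scaled to controls: 0 for no effect and ±100 for the full control effect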
Procedure, shortened: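 Vero 766 cells, 1000/well, o/n attach; cpds pin-transferred (11-pt qHTS); WT Zika added; 72 h, 37C, 5% CO2; CellTiter Glo lumi. Uninfected + vehicle = 100% inhibition.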

C[C@@H]1C[C@H]2C[C@]3(CCCCN3C)[C@@H]3C[C@H]2[C@H](C1)N(C)C3
inactive: Potency [1] | Potency [2] | Potency [3] | Potency [4] | Potency [5] | Potency [6] | Potency [7] | Potency [8] | Potency [9] | outcome [10] | Potency [11] | Potency [12] | Potency [13] | Potency [14] | Potency [15] | Potency [16] | Potency [17] | Potency [18] | Potency [19] | Potency [20]

COc1ccc([C@@H]2c3cc(OC)c(OC)cc3C(=O)[C@H](C)C2C)cc1OC (stereo partly drawn)
inactive: Potency [1] | activity change, negative = cytotoxicity [2] -0.626% [at 7.64 µM] | activity change, negative = cytotoxicity [3] 3.84% [at 7.64 µM] | activity change, negative = cytotoxicity [4] 3.43% [at 7.64 µM] | activity change, negative = cytotoxicity [5] -3.3% [at 7.64 µM] | activity change, negative = cytotoxicity [6] 3.5% [at 7.64 µM] | activity change, negative = cytotoxicity [7] -1.95% [at 7.64 µM] | outcome [8] inactive [at 9.19 µM] | outcome [9] inactive [at 7.64 µM] | caspase activation [10] 1.81% [at 9.19 µM] | activation [11] 3.39% [at 9.19 µM] | caspase activation [12] 2.92% [at 9.19 µM] | activity change, negative = inhibition [13] 0.301% [at 11.5 µM] | activation [14] -0.416% [at 9.19 µM] | activity change, negative = cytotoxicity [15] -14.7% [at 9.17 µM] | outcome [16] inactive [at 9.19 µM] | activation [17] -1.07% [at 7.64 µM] | outcome [18] inactive [at 11.5 µM] | activity change, negative = cytotoxic [19] -18.3% [at 9.19 µM] | activity change, negative = antiviral [20] 5.82% [at 9.14 µM]

CC1=CC[C@@]2(C[C@@H]1O)[C@@H](C(=O)O)CC[C@H]2C(C)C
inactive: Potency [1] | Potency [2] | Potency [3] | Potency [4] | Potency [5] | Potency [6] | Potency [7] | Potency [8] | Potency [9] | outcome [10] | Potency [11] | Potency [12] | Potency [13] | Potency [14] | Potency [15] | Potency [16] | Potency [17] | Potency [18] | Potency [19] | Potency [20]

C=C1/C=C\C(CCC)=C\c2csc(n2)C(C)NC(=O)C[C@@]2(CC(=O)O)CCC(=C)[C@H](C1)S2 (stereo partly drawn)
inactive: Potency [2] | Potency [3] | Potency [4] | Potency [5] | Potency [6] | Potency [7] | Potency [8] | Potency [9] | outcome [10] | Potency [11] | Potency [12] | Potency [13] | Potency [14] | Potency [15] | Potency [16] | Potency [17] | Potency [18] | Potency [19] | Potency [20]
active: Potency [1] 2.77 µM

C1=C2CCCN[C@@H]2[C@@H]2CCN3CCCC[C@@H]3[C@H](C1)C2
inactive: Potency [1] | Potency [2] | Potency [3] | Potency [4] | Potency [5] | Potency [6] | Potency [7] | Potency [8] | Potency [9] | outcome [10] | Potency [11] | Potency [12] | Potency [13] | Potency [14] | Potency [15] | Potency [16] | Potency [17] | Potency [18] | Potency [19] | Potency [20]

CC(C)=CCC/C(C)=C/Cc1c(O)c(CC=C(C)C)c(O)c2c(=O)c3cc(O)ccc3oc12
active: Potency [1] 9.84 µM | Potency [2] 2.36 µM | Potency [3] 13.3 µM | Potency [4] 8.38 µM | Potency [5] 10.6 µM | Potency [6] 21.1 µM | Potency [7] 18.8 µM | Potency [8] 14.8 µM | Potency [9] 14.9 µM | Potency [15] 16.5 µM | Potency [17] 13.3 µM | Potency [19] 26.3 µM
inactive: outcome [10] | Potency [11] | Potency [12] | Potency [13] | Potency [14] | Potency [16]

CNc1ccc(Cl)cc1C(=O)OC[C@]1(C)[C@H]2CC[C@]3(C)[C@@H](C[C@@H](OC)[C@H](C)[C@H]3C3=C(O)C(=O)OC3O)[C@]2(C)CC[C@H]1O (stereo partly drawn)
active: Potency [1] 6.21 µM | Potency [17] 13.3 µM
inactive: Potency [2] | Potency [3] | Potency [4] | Potency [5] | Potency [6] | Potency [7] | Potency [8] | Potency [9] | outcome [10] | Potency [11] | Potency [12] | Potency [13] | Potency [14] | Potency [15] | Potency [16] | Potency [18] | Potency [19] | Potency [20]

Source: PubChem BioAssay (NCATS)
